Among the data in PubChem BioAssay (EPA / NIEHS) are outcome and AC50 values, retold here.

The structures appear in SMILES notation. The source made the active and inactive calls. Rule for the calls: active = hit-call score of the fitted dose curve at least 0.9, where 1 is the maximum; inactive = score below 0.9.

Read-out in assay [1]: Cyclin D1 (CCND1), CCND1 (gene 595)
As to the kind of experiment: LTEA_HepaRG_CCND1: Life Technologies and Expression Analysis (LTEA) Assay for Cyclin D1 (CCND1) using HepaRG (AID 2283451).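 For AC50: differentiated human HepaRG liver cells in serum-free induction medium.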 The note with it: mRNA level, 48 h; actives raise or lower the signal. The method, boiled down:
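Expression of CCND1 was quantified by qRT-PCR on Fluidigm arrays using ACTB, GAPDH and POLR2A as reference genes. HepaRG cultures, plated 48 h beforehand, were dosed for 48 h at up to 100 uM (half-log, 8 points) in 0.5% DMSO.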

Read-out in assay [2]: flavin-containing dimethylaniline monooxygenases 3 (FMO3), FMO3 (gene 2328)
The experiment in a line: LTEA_HepaRG_FMO3: Life Technologies and Expression Analysis (LTEA) Assay for flavin-containing dimethylaniline monooxygenases 3 (FMO3) using HepaRG (AID 2283453). The note with it: mRNA level, 48 h; actives raise or lower the signal. The method, boiled down:
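Eight-point concentration-response in serum-free HepaRG cultures (top 100 uM, 0.5% DMSO, 48 h). Read-out: FMO3 mRNA level normalized to three endogenous control genes, fitted bidirectionally versus vehicle.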

Read-out in assay [3]: Cytochrome P450 (CYP1A1), CYP1A1 (gene 1543)
As to the kind of experiment: LTEA_HepaRG_CYP1A1: Life Technologies and Expression Analysis (LTEA) Assay for Cytochrome P450 (CYP1A1) using HepaRG (AID 2283454). The note with it: mRNA level, 48 h; actives raise or lower the signal. Put shortly: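 CYP1A1 transcript levels measured by Fluidigm qRT-PCR against three housekeeping genes, 48 h after chemical dosing of human HepaRG cells (highest concentration 100 uM, half-log steps, 0.5% DMSO vehicle). Gain or loss of signal fitted relative to DMSO.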

Read-out in assay [4]: CFLAR gene, CFLAR (gene 8837)
The experiment in a line: LTEA_HepaRG_CFLAR: Life Technologies and Expression Analysis (LTEA) Assay for CFLAR gene using HepaRG (AID 2283455). The note with it: mRNA level, 48 h; actives raise or lower the signal. Put shortly:
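qRT-PCR read-out (Fluidigm/TaqMan) of CFLAR mRNA, normalized to three housekeeping genes, in differentiated human HepaRG cells after 48 h chemical exposure; 8-point half-log series from 100 uM in 0.5% DMSO; bidirectional curve fitting versus DMSO.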

The nature of assay [5]: CEETOX_H295R_TESTO: CeeTox H295R High-throughput Steroidogenesis Assay for Testosterone (TESTO) (AID 2283457). The conditions noted are these: actives raise or lower the signal. Put shortly:
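Testosterone secreted into the medium over 48 h by H295R cells (maximum passage 10) was quantified by LC-MS/MS after MTBE extraction. Fitted in both directions against DMSO, with concentrations diluted until MTT viability was ≥70%.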

Read-out in assay [6]: growth arrest and DNA damage 45 (GADD45A), GADD45A (gene 1647)
The experiment in a line: LTEA_HepaRG_GADD45A: Life Technologies and Expression Analysis (LTEA) Assay for growth arrest and DNA damage 45 (GADD45A) using HepaRG (AID 2283458). The conditions noted are these: mRNA level, 48 h; actives raise or lower the signal. Put shortly:
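Eight-point concentration-response in HepaRG cells: 48 h chemical exposure, 0.5% DMSO vehicle, top dose 100 uM. Normalized qRT-PCR mRNA readout with bidirectional fitting relative to DMSO.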

Read-out in assay [7]: Forkhead box O3 (FOXO3), FOXO3 (gene 2309)
As to the kind of experiment: LTEA_HepaRG_FOXO3: Life Technologies and Expression Analysis (LTEA) Assay for Forkhead box O3 (FOXO3) using HepaRG (AID 2283459). The conditions noted are these: mRNA level, 48 h; actives raise or lower the signal. Put shortly:
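qRT-PCR readout of FOXO3 transcript, normalized to three housekeeping genes (ACTB, GAPDH, POLR2A); gain or loss fitted against 0.5% DMSO vehicle. HepaRG cells, 48 h chemical exposure, 8-point half-log series, top 100 uM.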

Read-out in assay [8]: ABC Transporter (ABCB1), ABCB1 (gene 5243)
The experiment in a line: LTEA_HepaRG_ABCB1: Life Technologies and Expression Analysis (LTEA) Assay for ABC Transporter (ABCB1) using HepaRG (AID 2283460). The note with it: mRNA level, 48 h; actives raise or lower the signal. Put shortly: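 HepaRG, 48 h exposure, 8-pt half-log series from 100 uM, 0.5% DMSO vehicle, duplicates. Readout: ABCB1 transcript by Fluidigm TaqMan qRT-PCR, housekeeping-normalized; bidirectional curve fit vs DMSO baseline.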

Read-out in assay [9]: growth arrest and DNA damage 45 (GADD45B), GADD45B (gene 4616)
As to the kind of experiment: LTEA_HepaRG_GADD45B: Life Technologies and Expression Analysis (LTEA) Assay for growth arrest and DNA damage 45 (GADD45B) using HepaRG (AID 2283461). The conditions noted are these: mRNA level, 48 h; actives raise or lower the signal. Put shortly: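 Transcript level quantified by Fluidigm TaqMan qRT-PCR with three housekeeping genes for normalization, analyzed for up- or down-regulation against 0.5% DMSO. HepaRG cultures dosed 48 h at eight half-log concentrations up to 100 uM, duplicates.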

Read-out in assay [10]: ABC Transporter (ABCC3), ABCC3 (gene 8714)
The experiment in a line: LTEA_HepaRG_ABCC3: Life Technologies and Expression Analysis (LTEA) Assay for ABC Transporter (ABCC3) using HepaRG (AID 2283462). The note with it: mRNA level, 48 h; actives raise or lower the signal. Put shortly: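 Transcript level by TaqMan qRT-PCR, normalised to three housekeeping genes, fitted in both directions relative to vehicle. Chemicals tested in duplicate at eight half-log concentrations up to 100 uM for 48 h on HepaRG cells (0.5% DMSO).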

Read-out in assay [11]: ABC Transporter (ABCB11), ABCB11 (gene 8647)
As to the kind of experiment: LTEA_HepaRG_ABCB11: Life Technologies and Expression Analysis (LTEA) Assay for ABC Transporter (ABCB11) using HepaRG (AID 2283463). The note with it: mRNA level, 48 h; actives raise or lower the signal. The method, boiled down: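 HepaRG, 48 h exposure, 8-pt half-log CRC top 100 uM, 0.5% DMSO vehicle, duplicates. Readout: TaqMan qRT-PCR of ABCB11 mRNA, housekeeping-normalized (ACTB/GAPDH/POLR2A). Bidirectional fit vs DMSO baseline.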

Read-out in assay [12]: ABC Transporter (ABCC2), ABCC2 (gene 1244)
The experiment in a line: LTEA_HepaRG_ABCC2: Life Technologies and Expression Analysis (LTEA) Assay for ABC Transporter (ABCC2) using HepaRG (AID 2283464). The note with it: mRNA level, 48 h; actives raise or lower the signal. The method, boiled down:
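Endpoint is ABCC2 transcript level from qRT-PCR, normalized to three housekeeping genes and fitted bidirectionally relative to DMSO. Human HepaRG cells received test chemical for 48 h at up to 100 uM (8 points, half-log steps, 0.5% DMSO), duplicate wells.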

Read-out in assay [13]: Broad substrate specificity ATP-binding cassette transporter ABCG2 (Homo sapiens) (UniProt Q9UNQ0)
The experiment in a line: LTEA_HepaRG_ABCG2: Life Technologies and Expression Analysis (LTEA) Assay for ABC Transporter (ABCG2) using HepaRG (AID 2283465). The conditions noted are these: mRNA level, 48 h; actives raise or lower the signal. The method, boiled down:
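HepaRG, 48 h exposure, 8-pt half-log series from 100 uM, 0.5% DMSO vehicle, duplicates. Readout: ABCG2 transcript by qRT-PCR (Fluidigm array), housekeeping-normalized; bidirectional curve fit relative to DMSO baseline.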

Read-out in assay [14]: ATP-citrate lyase (ACLY), ACLY (gene 47)
As to the kind of experiment: LTEA_HepaRG_ACLY: Life Technologies and Expression Analysis (LTEA) Assay for ATP-citrate lyase (ACLY) using HepaRG (AID 2283466). The note with it: mRNA level, 48 h; actives raise or lower the signal. Put shortly: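 qRT-PCR readout of ACLY transcript after 48 h chemical treatment of HepaRG cells; expression normalized to three housekeeping genes. Eight-point half-log series, highest 100 uM, 0.5% DMSO vehicle. Gain or loss fitted against DMSO baseline.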

Read-out in assay [15]: Peroxisomal acyl-coenzyme A oxidase 1 (ACOX1) gene, ACOX1 (gene 51)
As to the kind of experiment: LTEA_HepaRG_ACOX1: Life Technologies and Expression Analysis (LTEA) Assay for Peroxisomal acyl-coenzyme A oxidase 1 (ACOX1) gene using HepaRG (AID 2283467). The note with it: mRNA level, 48 h; actives raise or lower the signal. The method, boiled down:
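HepaRG, 48 h chemical exposure, 8-pt half-log series from 100 uM top, 0.5% DMSO vehicle, duplicates. Readout: ACOX1 mRNA by Fluidigm qRT-PCR, housekeeping-normalized; bidirectional fit vs DMSO baseline.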

Read-out in assay [16]: Alkaline Phosphatase, Placental (ALPP) gene, ALPP (gene 250)
The experiment in a line: LTEA_HepaRG_ALPP: Life Technologies and Expression Analysis (LTEA) Assay for Alkaline Phosphatase, Placental (ALPP) gene using HepaRG (AID 2283468). The conditions noted are these: mRNA level, 48 h; actives raise or lower the signal. The method, boiled down:
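ALPP transcript level, measured by qRT-PCR and normalized to three housekeeping genes (ACTB, GAPDH, POLR2A), after 48 h dosing of differentiated HepaRG in serum-free induction medium. Top concentration 100 uM with half-log dilutions (8 points, 0.5% DMSO, duplicates); bidirectional fitting relative to DMSO.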

Read-out in assay [17]: Bcl-2 (BAD) gene, BAD (gene 572)
The experiment in a line: LTEA_HepaRG_BAD: Life Technologies and Expression Analysis (LTEA) Assay for Bcl-2 (BAD) gene using HepaRG (AID 2283469). The note with it: mRNA level, 48 h; actives raise or lower the signal. The method, boiled down: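 HepaRG, 48 h exposure, 8-pt half-log curve from 100 uM in 0.5% DMSO, duplicates. Readout: TaqMan qRT-PCR for BAD mRNA, housekeeping-normalised (ACTB/GAPDH/POLR2A); gain or loss fitted against DMSO baseline.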

Read-out in assay [18]: catalase (CAT), CAT (gene 847)
The experiment in a line: LTEA_HepaRG_CAT: Life Technologies and Expression Analysis (LTEA) Assay for catalase (CAT) using HepaRG (AID 2283452). The conditions noted are these: mRNA level, 48 h; actives raise or lower the signal. Put shortly: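 HepaRG cells in serum-free induction medium, 0.5% DMSO vehicle, exposed 48 h in duplicate over 8 half-log concentrations from 100 uM. CAT mRNA measured by qRT-PCR, normalized to ACTB, GAPDH, POLR2A; bidirectional fit versus DMSO.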

Read-out in assay [19]: Forkhead box O1 (FOXO1), FOXO1 (gene 2308)
The experiment in a line: LTEA_HepaRG_FOXO1: Life Technologies and Expression Analysis (LTEA) Assay for Forkhead box O1 (FOXO1) using HepaRG (AID 2283456). The note with it: mRNA level, 48 h; actives raise or lower the signal. The method, boiled down: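 HepaRG, 48 h exposure, 8-pt half-log series from 100 uM in 0.5% DMSO, duplicates; Fluidigm qRT-PCR mRNA, housekeeping-normalised; bidirectional fit vs DMSO baseline.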

Chain of Broad substrate specificity ATP-binding cassette transporter ABCG2 (Homo sapiens) (Q9UNQ0 whole entry, looked up): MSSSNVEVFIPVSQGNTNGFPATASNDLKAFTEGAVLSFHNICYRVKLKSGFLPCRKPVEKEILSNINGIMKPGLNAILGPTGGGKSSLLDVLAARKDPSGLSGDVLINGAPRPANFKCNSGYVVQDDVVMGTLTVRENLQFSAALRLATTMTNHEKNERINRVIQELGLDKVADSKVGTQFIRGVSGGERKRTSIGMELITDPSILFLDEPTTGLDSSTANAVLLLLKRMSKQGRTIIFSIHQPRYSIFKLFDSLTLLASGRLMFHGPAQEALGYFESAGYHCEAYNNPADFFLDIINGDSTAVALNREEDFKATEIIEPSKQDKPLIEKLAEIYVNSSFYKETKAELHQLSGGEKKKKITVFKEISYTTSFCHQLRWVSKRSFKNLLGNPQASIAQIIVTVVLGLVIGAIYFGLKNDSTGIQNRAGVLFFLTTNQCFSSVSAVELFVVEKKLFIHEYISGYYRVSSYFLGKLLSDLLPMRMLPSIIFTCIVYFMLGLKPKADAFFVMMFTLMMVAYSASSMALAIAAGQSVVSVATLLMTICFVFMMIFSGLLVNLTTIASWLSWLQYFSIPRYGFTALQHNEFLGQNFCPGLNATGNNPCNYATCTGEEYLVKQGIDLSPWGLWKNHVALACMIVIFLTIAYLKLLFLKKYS

As for `COCc1cnc(C2=NC(C)(C(C)C)C(=O)N2)c(C(=O)O)c1` (stereo not given), the call in assay [1], in assay [2], in assay [4], in [5], in assay [6] and in [7] was inactive. For the same compound, the result in assay [8], in assay [9], in [10], in assay [11], in assay [12] and in assay [13] was inactive. For the same compound, the outcome in assay [14], in [15], in assay [16] and in assay [17] was inactive. Also, the half-maximal activity concentration (AC50) in assay [3] is 65.5 µM (active).

Take `COC(=O)NS(=O)(=O)c1ccc(N)cc1`: the compound was classed as inactive in assay [1], in assay [18], in assay [2], in [3], in [4] and in assay [6]. For the same compound, the outcome in assay [7], in [8], in [10], in assay [11], in [12] and in assay [13] was inactive. The call in [14], in assay [15], in assay [16] and in assay [17] was inactive.

For the compound `Nc1cnn(-c2ccccc2)c(=O)c1Cl`, the compound was called inactive in [1], in assay [2], in [4], in [19], in assay [6] and in [7]. The compound was called inactive in assay [8], in assay [9], in [10], in assay [11], in assay [12] and in assay [13]. Further, the result in [14], in assay [15], in [16] and in assay [17] was inactive. Besides, the half-maximal activity concentration (AC50) in assay [3] is 71.7 µM (active).

Turning to `C=CCOC(=O)C(C)(C)OC(=O)c1cc(-n2c(=O)cc(C(F)(F)F)n(C)c2=O)ccc1Cl`, the compound was called inactive in assay [1], in [2], in assay [3], in assay [4], in [6] and in assay [7]. Further, the compound was called inactive in assay [9], in assay [10], in [11], in [12], in [13] and in assay [15]. The compound was called inactive in [16] and in assay [17].

Take `O=P(O)(O)CCCl`: the AC50 in assay [1] was 0.261 µM (active). For the same compound, the outcome in assay [18], in [2], in assay [3], in [4], in [19] and in [6] was inactive. For the same compound, the compound was classed as inactive in assay [7], in [10], in [11], in assay [12], in [13] and in [14]. Moreover, the outcome in assay [15], in assay [16] and in assay [17] was inactive.
